HSF1 inhib: HSF1 inhibitors in luciferase reporter cells, primary screen, cell-based, NIH3T3, luminescence; activity change, negative = inhibition, % at 7.5 µM (by protocol); AID 2098, 2009; hit rate 0.77% among 300,000; NIH3T3-HGL HSE-luciferase, MG132-induced, luminescence 8 h; stronger effect = lower value;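 active = more than half of replicate wells show activity change below -50%, luminescence cut by over half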;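 also: luciferase reports HSF-1 transcriptional activity via heat shock element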
TROY signal inh: inhibitors of TROY-driven NF-kB signaling, primary screen, Q293 LMP1-TROYcd cells, NF-kB luciferase, uHTS; AID 1347056, 2019; hit rate 0.98% among 360,000; inhibition, % at 10 µM; Q293 LMP1-TROYcd NF-kB luciferase reporter, 4 h;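 active = compounds whose plate-normalised and pattern-corrected inhibition of the luciferase reporter signal at the single screening dose is 50% or more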
EBV LMP1 NFkB: EBV LMP1-driven NF-kappaB luciferase reporter inhibitors, primary screen, cell-based, luminescence, single point. AID 504558, 2011. hit rate 0.69% among 350,000. inhibition, % at 12.5 µM. LMP1-induced NF-kappaB luciferase reporter cells; in the data active = inhibition above about 41%
LGR2 antag: inhibitors of bursicon-induced LGR2 CRE-luciferase signal, primary screen, cell-based, HEK293, CRE-luciferase reporter, bursicon stimulation. bursicon-stimulated, 4 h. inhibition, % at 9.99 µM. hit rate 0.35% among 380,000;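 active = drop in luminescence signal, shown as inhibition above about 50% in the replicate tests, limit read from the data, passing the limit was not always enough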;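 also: agonist challenge used bursicon conditioned medium at about half maximal strength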
HSF-1 act: HSF-1 activators, primary screen, NIH3T3-HGL cells, MG132 stress, luminescence, single point; NIH3T3-HGL HSF-1 luciferase reporter, 8 h; 100% = twice DMSO control signal; activation, % at 9 µM; hit rate 1.7% among 300,000; AID 504408, 2011;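 active = mean replicate activation of at least 50% with a set share of replicates each reaching 50%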
TWEAK-Fn14 inh: inhibitors of TWEAK-Fn14 signaling, primary screen, luciferase reporter cells, uHTS. TWEAK-stimulated Fn14 reporter cells, luciferase luminescence, 8 h. inhibition, % at 10 µM. hit rate 2% among 360,000; in the data active = inhibition above about 50%
Hits are given with their value; - = inactive; ? = inconclusive; . = no result shown; ! = not active in a repeat. Only some compounds are listed: those with a hit (about 3.6% of all), similar ones and a draw of the others.

SMILES | HSF1 inhib | TROY signal inh | EBV LMP1 NFkB | LGR2 antag | HSF-1 act | TWEAK-Fn14 inh
O=S(=O)(N[C@@H]1CC[C@H](CCn2cc(-c3ccc(F)cc3)nn2)O[C@@H]1CO)c1ccccc1F | . | . | . | - | . | .
BrC(=C\c1ccccc1)/C=N/n1cnnc1 | ? | - | ? | 86 | - | 72
S=C(Nc1ccc(Br)cc1)Nc1ccc2c(c1)OCCO2 | - | - | - | - | - | -
Cc1cc(C)c2c(ccc3ccccc32)n1 | . | - | - | - | . | -
COc1ccccc1N1CCN(/N=C\c2ccc(C)o2)CC1 | - | - | - | . | 63 | -
CC(C)N1C(=O)/C(=C\c2nc3ccccc3c(=O)n2-c2ccccc2)c2ccccc21 | - | - | - | ? | - | 54
COc1cc([N+](=O)[O-])ccc1-c1ccc(/C=C2\C(=O)ON=C2c2ccccc2)o1 | . | - | - | - | . | 67.9
CCn1cc(SCC(=O)Nc2cc(C)on2)c2ccccc21 | -59 | - | - | - | - | -
O=C(CSc1nc(Cc2ccccc2)nc2ccccc12)c1ccc2c(c1)OCCO2 | - | - | - | - | - | -
COc1ccc(O)c(/C=N/Nc2nc3ccccc3[nH]2)c1 | - | - | - | - | 236 | -
O=C(COc1ccccc1)NC(=S)N1CCc2ccccc21 | - | - | - | . | - | -
C[C@H](CO)N1C[C@H](C)[C@@H](CN(C)Cc2ccc3c(c2)OCO3)Oc2ccc(NC(=O)Cc3ccccc3)cc2C1=O | . | . | . | - | . | .
COc1ccc(OC(=O)N2C/C(=C/c3ccccc3)C(=O)/C(=C\c3ccccc3)C2)cc1 | . | - | - | ? | . | 89.7
CN(Cc1cccs1)C(=O)c1ccc(S(=O)(=O)N2CCCCC2)cc1 | - | - | - | - | - | -
O=C(C[C@@H]1CC[C@H]2[C@@H](COC[C@@H](O)CN2C(=O)Nc2cc(Cl)cc(Cl)c2)O1)NCC1CCCCC1 | . | . | . | - | . | .
CCNC(=O)C[C@H]1CC[C@@H]2[C@H](COC[C@@H](O)CN2C(=O)CC)O1 | . | . | . | - | . | .
Cc1ccc(S(=O)(=O)N(C)C[C@H]2OCCCC[C@H](C)Oc3ccc(NC(=O)Cc4ccccc4)cc3C(=O)N([C@@H](C)CO)C[C@H]2C)cc1 | . | . | . | - | . | .
Cc1ccc(NC(=O)C2CCN(S(=O)(=O)c3ccc4c(c3)NC(=O)C(C)S4)CC2)cc1Cl (configuration not stated) | - | - | 40 | - | - | 63
Cc1cccnc1NC(=O)c1cc2ccccc2oc1=O | - | - | - | - | - | 80
CC(C)c1[nH]nc2c1C(c1ccco1)C(C#N)=C(N)O2 (configuration not stated) | - | - | - | - | 55 | -
C#CCOCCOCCOCCNc1nc(N2CCN(C(=O)CCCCCCCCCCNC(=O)[C@H](CCCCN)n3cc(C)nn3)CC2)nc(N2CCN(C(=O)CCCCCCCCCCNC(=O)[C@@H]([C@H](C)CC)n3cc(CCCCCN)nn3)CC2)n1 | . | - | - | . | . | -
CCCC(CCC)C(=O)O | - | - | 58! | - | - | -
C[C@@H]1CN([C@H](C)CO)C(=O)c2cc(NC(=O)C3CCCCC3)ccc2O[C@@H]1CN(C)S(C)(=O)=O | . | . | . | - | . | .
N=C1C(c2nc3ccccc3[nH]2)=C(O)CN1c1ccc(CC(=O)O)cc1 | -54 | - | - | . | - | -
COc1ccc(NC(=O)c2cccs2)c([N+](=O)[O-])c1 | - | - | - | . | - | -
SMILES | HSF1 inhib | TROY signal inh | EBV LMP1 NFkB | LGR2 antag | HSF-1 act | TWEAK-Fn14 inh
COc1ccccc1-c1cc(C(F)(F)F)nc(S(=O)(=O)CCCC(=O)NC(C)C)n1 | - | - | - | . | 172 | -
O=C(NCCCc1ccccc1)c1cccc(NC(=O)C2CCCCC2)c1 | . | - | - | - | . | 54.1
COc1ccc(CNC(=O)C2CCN(S(=O)(=O)c3cccc(C(F)(F)F)c3)CC2)cc1 | . | - | - | - | . | -
O=C(C[C@H]1CC[C@H](NC(=O)Nc2ccccc2F)[C@H](CO)O1)NCc1ccc(-c2ccccc2)cc1 | . | . | . | - | . | .
Cc1cc2cc(CN(Cc3cccs3)C(=S)NCc3ccco3)c(=O)[nH]c2cc1C | - | - | - | - | 63 | -
Cc1ccc(NS(=O)(=O)c2cc(NC(=O)c3ccc4c(c3)NC(=O)CS4)ccc2C)c(C)c1 | - | 64 | - | - | - | 72
NC(=O)c1cc2ccncc2c2ccccc12 | - | 58 | - | - | - | -
O=C(c1ccccc1)C1OC1C(=O)c1ccccc1 (configuration not stated) | . | - | - | - | . | 69.9
O=C1/C(=C/c2ccccc2Cl)SC(=S)N1CCCC(=O)N(CCO)c1ccccc1 | - | 63.4 | - | - | - | 60.3
O=C(c1ccncc1)N1CC(=O)N2[C@H](C1)[C@@H](c1ccc(-c3ccccc3)cc1)[C@@H]2CO | . | . | . | - | . | .
CCCC(=O)Nc1ccc2c(c1)C(=O)N(C)C[C@H](OC)[C@@H](C)CN(C(=O)CN(C)C)[C@H](C)CO2 | . | . | . | - | . | .
COc1ccc(/C=N/NC(=O)CSCC(=O)Nc2ccccc2)cc1 | - | - | - | - | - | -
COc1ccccc1CNC(=O)C(C)n1cccc1C(=O)c1ccccc1 (configuration not stated) | - | - | - | - | - | -
O=C(CSc1nc2ncccc2[nH]1)c1cccc([N+](=O)[O-])c1 | - | - | - | - | 66 | -
N#CC1=C(N)NC(SCc2ccc(Br)cc2)=C(C#N)C12CCCCC2 | - | 54.0 | - | . | - | -
C[C@@H](NC(=O)C[C@@H]1CC[C@H](NC(=O)C2CC2)[C@H](CO)O1)c1ccccc1 | . | . | . | - | . | .
C[C@@H]1CN([C@@H](C)CO)S(=O)(=O)c2ccc(C#CCN(C)C)cc2O[C@H]1CN(C)C(=O)C1CCCCC1 | . | . | . | - | . | .
Cc1ccc(S(=O)(=O)N2CCCC(C(=O)NCc3ccc4c(c3)OCO4)C2)cc1 (configuration not stated) | - | - | - | - | - | -
CC[C@@]1(O)C(=O)OCc2c1cc1n(c2=O)Cc2cc3c(CN(C)C)c(O)ccc3nc2-1 | - | 79 | 75 | 97 | - | -
COc1cc2nc(NC(=O)c3ccccc3)sc(=O)c2cc1OC | - | - | - | - | - | 72
CC(C)NC(=O)Nc1ccc2c(c1)C(=O)N([C@@H](C)CO)C[C@@H](C)[C@@H](CN(C)Cc1ccc3c(c1)OCO3)OCCCC[C@H](C)O2 | . | . | . | - | . | .
O=C(Nc1cccc([N+](=O)[O-])c1)c1cnccn1 | - | - | - | - | - | -
O=C(C[C@H]1C[C@H]2c3cc(NC(=O)C4CCOCC4)ccc3O[C@H]2[C@@H](CO)O1)NCc1cc(F)ccc1F | . | . | . | - | . | .
C[C@H]1CN([C@@H](C)CO)S(=O)(=O)c2ccc(-c3cccnc3)cc2O[C@H]1CN(C)C(=O)C1CC1 | . | . | . | - | . | .

Screening results from PubChem BioAssay.
